Screening data from PubChem BioAssay.
EphB4 antag: antagonists of human EphB4-ephrin-B2 interaction; AID 720; inhibition, % at 7 µM; EphB4 LBD / TNYL-RAW-Alexa532 peptide, fluorescence polarization; 97,000 tested, 0.15% active; P54760;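 active = inhibition above the screen-wide mean inhibition plus 3 SD, cut at about 15% in these data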;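 note: 0% = DMSO wells and 100% = excess unlabeled TNYL-RAW peptide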
Target sequence (P54760 whole entry, looked up, the tested form may be a part): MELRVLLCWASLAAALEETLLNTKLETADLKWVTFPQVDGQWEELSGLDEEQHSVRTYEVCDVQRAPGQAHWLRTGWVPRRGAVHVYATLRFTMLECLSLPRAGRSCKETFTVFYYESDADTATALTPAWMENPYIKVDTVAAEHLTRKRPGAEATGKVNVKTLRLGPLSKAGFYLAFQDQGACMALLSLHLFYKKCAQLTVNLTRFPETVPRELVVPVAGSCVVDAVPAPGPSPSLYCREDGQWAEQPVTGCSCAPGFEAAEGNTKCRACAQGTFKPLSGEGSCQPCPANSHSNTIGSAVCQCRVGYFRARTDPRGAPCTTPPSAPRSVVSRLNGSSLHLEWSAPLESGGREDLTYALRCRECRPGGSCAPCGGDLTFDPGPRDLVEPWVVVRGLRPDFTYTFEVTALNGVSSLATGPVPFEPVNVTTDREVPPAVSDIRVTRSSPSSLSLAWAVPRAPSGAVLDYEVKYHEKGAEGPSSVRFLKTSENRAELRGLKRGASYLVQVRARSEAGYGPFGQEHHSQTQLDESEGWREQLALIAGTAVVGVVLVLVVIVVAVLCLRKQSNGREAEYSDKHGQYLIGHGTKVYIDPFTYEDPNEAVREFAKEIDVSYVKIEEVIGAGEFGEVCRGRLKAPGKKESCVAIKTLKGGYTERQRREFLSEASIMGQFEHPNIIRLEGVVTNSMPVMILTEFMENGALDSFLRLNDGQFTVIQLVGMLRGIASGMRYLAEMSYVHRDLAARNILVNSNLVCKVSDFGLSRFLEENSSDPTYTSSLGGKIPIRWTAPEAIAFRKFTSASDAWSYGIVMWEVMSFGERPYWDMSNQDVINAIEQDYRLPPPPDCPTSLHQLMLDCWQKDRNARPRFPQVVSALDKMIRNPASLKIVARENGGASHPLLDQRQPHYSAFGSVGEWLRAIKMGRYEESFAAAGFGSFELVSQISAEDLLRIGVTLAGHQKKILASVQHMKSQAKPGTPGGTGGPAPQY
CYP2C19 inh: human CYP2C19 inhibition. P33261. CYP2C19 Supersomes, luciferin-H EGE luminescence, 30 min. inhibition, % at 5 µM. 96,000 tested, 21% active. AID 778;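 active = CYP2C19 inhibition above a set limit at 5 µM in the primary screen, cut at about 50% in these data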;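 note: plate controls were negative control wells for no effect and 2.5 mM tranylcypromine positive control for full effect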
CYP2C19 activ: cytochrome P450 2C19 (human) activation; P33261; recombinant CYP2C19, luciferin-H EGE luminescence; stronger effect = higher value; 0 = fully inhibited enzyme, 1 = untreated enzyme; activation factor at 5 µM; 96,000 tested, under 10 active; AID 1025;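 active = activation factor of at least 2 at 5 µM in the primary screen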;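 note: 0 = wells with 2.5 mM tranylcypromine and 1 = vehicle-only wells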
CYP2C9 inh: human CYP2C9 inhibition. P11712. CYP2C9 Supersomes, luciferin-H conversion, luminescence. inhibition, % at 5 µM. 96,000 tested, 20% active. AID 777;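 active = blocking of liver enzyme CYP2C9 beyond about 50% at 5 µM, limit read from the data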
CYP2C9 activ: CYP2C9 (human) activation | AID 1024 | 96,000 tested, 1.4% active | P11712 | recombinant CYP2C9, luciferin-H conversion, luminescence; stronger effect = higher value; factor 1 = untreated enzyme, 0 = blocked | activation factor at 5 µM;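 active = activation factor of 2 or more for CYP2C9 at a 5 µM dose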;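 note: 0 = sulfaphenazole-blocked wells and 1 = vehicle-only wells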
Active calls of the source: *; nt = no result given. In the library only some 27% were active in any assay of this set; here they are far more common.

SMILES | EphB4 antag | CYP2C19 inh | CYP2C19 activ | CYP2C9 inh | CYP2C9 activ
CCCCNC(=O)CCCn1c(=S)[nH]c2cc3c(cc2c1=O)OCO3 | 3 | 15 | 0.9 | 59* | 0.4
CCc1ccc(OC)c(S(=O)(=O)NCCOc2ccccc2)c1 | 1 | 75* | 0.2 | 15 | 0.8
COc1cc(NC(=O)C2CCCN(S(=O)(=O)c3ccc4c(c3)oc(=O)n4C)C2)cc(OC)c1 (stereo not drawn) | -3 | 14 | 0.9 | 8 | 0.9
CCOC(=O)NC(=O)/C(C#N)=N/Nc1c(F)cccc1F | -4 | 1 | 1 | 24 | 0.8
N#CC1(Cc2ccc(Cl)cc2)c2ccccc2C=CN1C(=O)c1ccccc1 (stereo not drawn) | 8 | 96* | 0 | 93* | 0.1
Cc1ccc(-c2nc3ccccc3c(=O)n2CCCn2ccnc2)cc1 | -10 | 37 | 0.6 | 7 | 0.9
Cc1nn(C)cc1CN(C)C(=O)c1sc2cccc(Cl)c2c1Cl | nt | 97* | 0 | -98 | 2*
CCn1c2ccccc2c2cc(NC(=O)C(C)Oc3ccccc3)ccc21 (stereo not drawn) | -3 | 61* | 0.4 | 39 | 0.6
O=C(NCC(=O)N(Cc1cccs1)C(C(=O)NC1CCCCC1)c1ccncc1)c1ccco1 (stereo not drawn) | 0 | nt | nt | nt | nt
Cc1ccc(C(=O)OCC(=O)Nc2sc3c(c2C#N)CCCC3)cc1NC(=O)c1ccco1 | 2 | 34 | 0.7 | 91* | 0.1
COC(=O)c1cc(-c2c(C)oc3cc(OC(C)C)ccc3c2=O)c(C)o1 | nt | 60* | 0.4 | 67* | 0.3
CC(=O)Nc1c2c3c(cccc3n(C)c1=O)C(=O)c1ccccc1-2 | -4 | 2 | 1 | 15 | 0.8
C=CCN=C1SC(CC)C(=O)N1S(=O)(=O)c1ccc(C)cc1 (stereo not drawn) | 7 | 84* | 0.2 | 42 | 0.6
Cc1ccccc1CSCC(=O)c1c(N)n(C)c(=O)n(C)c1=O | -6 | 99* | 0 | 58* | 0.4
Cc1ccnc(SCC(=O)Nc2oc(-c3ccccc3)c(-c3ccccc3)c2C#N)n1 | 3 | 36 | 0.6 | 88* | 0.1
COc1ccccc1CC(=O)NCc1ccc2c(c1)OCO2 | -3 | 90* | 0.1 | 4 | 1
O=C(NCc1ccc2c(c1)OCO2)C1CCCN1C(=O)Nc1cccc(F)c1 (stereo not drawn) | -1 | nt | nt | nt | nt
CCN(CC)C(=O)c1sc(N)c(C(=O)OC(C)C)c1C | -1 | nt | nt | nt | nt
CCc1ccc(N(C(=O)Cc2cccs2)C(C(=O)NC2CCCCC2)c2cn(C)nc2C)cc1 (stereo not drawn) | 0 | 73* | 0.3 | 40 | 0.6
O=C(CCS(=O)(=O)c1cccc2nonc12)NCCc1ccccc1 | nt | 53* | 0.5 | 3 | 1
CCCNC(=O)CCn1c(-c2ccc(C)cc2)cc(C(=O)OCC)c1C | 1 | 66* | 0.3 | 62* | 0.4
CCCCNC(=O)C1CCN(S(=O)(=O)c2cnc[nH]2)CC1 | nt | 18 | 0.8 | 49 | 0.5
O=C(N/C=N/OCc1ccc(Cl)cc1Cl)NOCc1c(Cl)cccc1Cl | -2 | -15 | 1.1 | -12 | 1.1
Cc1cc(N2C(=O)CC(Cc3ccccc3)C2=O)no1 (stereo not drawn) | 2 | 17 | 0.8 | 6 | 0.9
CCCC(C)C(=O)N(Cc1ccccc1)c1ccccn1 (stereo not drawn) | 0 | 67* | 0.3 | 51* | 0.5
SMILES | EphB4 antag | CYP2C19 inh | CYP2C19 activ | CYP2C9 inh | CYP2C9 activ
Cc1cccnc1Nc1nc(-c2ccc(O)cc2O)cs1 | 4 | 18 | 0.8 | 26 | 0.7
CCCOc1ncnc2c1[nH]c1ccccc12 | 1 | 22 | 0.8 | 18 | 0.8
O=C(COC(=O)C1CCN(C(=O)c2ccc(Cl)cc2)CC1)c1ccco1 | -1 | 37 | 0.6 | 31 | 0.7
CCCCc1ccc(NC(=O)CC(C)=O)cc1 | 4 | 14 | 0.9 | -1 | 1
O=C1NC2(CCCCC2)C(=O)N1/N=C/c1ccc(O)cc1O | -7 | 13 | 0.9 | -219 | 3.2*
CC1=C(C(=O)NCCCOC(C)C)C2(CCC(C)CC2)OC1=O (stereo not drawn) | nt | 64* | 0.4 | 14 | 0.9
C/C(N)=C(/C#N)C(=O)CSc1nnc(NC(C)C)s1 | 5 | 56* | 0.4 | 31 | 0.7
O=C(CN1CCN(c2nc(-c3ccccc3)cs2)CC1)Nc1ccc2c(c1)OCO2 | -3 | 9 | 0.9 | -2 | 1
NC(=O)Nc1ccc(F)cc1 | 0 | -3 | 1 | -3 | 1
CCN(CC)C(=O)C1CCN(c2ncnc3c2cnn3-c2ccc(C)cc2C)CC1 | -7 | nt | nt | nt | nt
O=C(CSc1nnc(SCc2cccc3ccccc23)s1)c1ccc2c(c1)OCO2 | -3 | 52* | 0.5 | 63* | 0.4
COc1ccc(OC)c(-c2cc(C(=O)NCCCn3ccnc3)no2)c1 | 6 | 75* | 0.2 | 22 | 0.8
O=C(NC1CCCC1)C(c1ccsc1)N(Cc1ccco1)C(=O)Cc1cccs1 (stereo not drawn) | 1 | 28 | 0.7 | 9 | 0.9
COc1ccc(OCC(=O)N2CCN(C(=O)Cc3ccccc3)CC2)cc1 | 3 | 36 | 0.6 | 16 | 0.8
CCOc1ccccc1NC(=S)/C(=C(\[O-])c1ccc2c(c1)OCCO2)[n+]1ccc(CC)cc1 | 6 | 59* | 0.4 | 62* | 0.4
O=C(C1CCCN(S(=O)(=O)c2ccccc2)C1)N1CCN(c2ncccn2)CC1 (stereo not drawn) | -2 | nt | nt | nt | nt
Cc1cc(C)nc(NC(=O)c2ccc(OC(C)C)cc2)n1 | 0 | 17 | 0.8 | -6 | 1.1
CCOCCOC(=O)C1=C(C)Nc2ccc(C)cc2S1 | nt | 91* | 0.1 | 71* | 0.3
CCc1nn(-c2cc(Cl)ccc2OC)c2c1C(=O)CCC2 | 0 | 34 | 0.7 | 16 | 0.8
COCCCNC(=O)c1cc(C)nc2ccc(F)cc12 | -2 | 0 | 1 | -10 | 1.1
CC(C)c1ccc(NC(=O)NC2CCN(CC(=O)Nc3cccc4ccccc34)CC2)cc1 | 7 | 56* | 0.4 | 13 | 0.9
Cc1c(CN(C)C)c2c(n1Cc1ccccc1)C(=O)c1ccc(Br)cc1-2 | 1 | 79* | 0.2 | 63* | 0.4
COc1ccc(OC)c(-n2nnnc2SCC(=O)O)c1 | 5 | 7 | 0.9 | 22 | 0.8
COc1ccc(NC(=O)CSc2nnc(-c3ccccn3)n2N)cc1 | -5 | 13 | 0.9 | 39 | 0.6
O=C1CC(Nc2ccccc2)C(=O)N1CCc1ccccc1 (stereo not drawn) | -3 | 79* | 0.2 | 8 | 0.9
SMILES | EphB4 antag | CYP2C19 inh | CYP2C19 activ | CYP2C9 inh | CYP2C9 activ
CCCN(CCC)C(=O)CP(=O)(c1ccccc1)c1ccccc1 | -1 | -4 | 1 | 7 | 0.9
Nc1cc(=O)[nH]c(SCC(=O)N2CCCc3ccccc32)n1 | 3 | nt | nt | nt | nt
CCOC(=S)N/C(=N\S(=O)(=O)c1ccc(C)cc1)c1ccccc1 | 9 | 46 | 0.5 | 91* | 0.1
CCCc1cc(=O)oc2cc(C)c3c(C)coc3c12 | 0 | 53* | 0.5 | 30 | 0.7
O=C(NCCNC(=O)C1CC2CCC1C2)C1CC2CCC1C2 (stereo not drawn) | 1 | 0 | 1 | -8 | 1.1
CCOC(=O)c1c(CSC(=N)N)n(-c2ccc(C)cc2)c2cc(Br)c(OC(C)=O)cc12 | 11 | 36 | 0.6 | 65* | 0.3
COc1cccc(OCCn2c(C)c(/C=N/n3cnnc3)c3ccccc32)c1 | -9 | 56* | 0.4 | 36 | 0.6
